Test results: PubChem BioAssay (Tox21)
“And” between values parts separate entries of the source, which are not always exact repeats. Identical values can stand only once. Results filed as inconclusive are left out. Where a structure was tested more than once in an assay, its records may differ in their call. The source made the active and inactive calls. Calls follow the shape of the dose curve; as a rule, active = well fitted curve in the direction sought with a large enough effect in the repeat runs; inconclusive = weak or mixed curves; inactive = no such curve, though single readings can be large; an effect the other way counts as inactive or inconclusive.

What was measured:
[1] = A CellTox Green Cytotoxicity Assay to monitor cytotoxicity in HEK293 cells - 32 hour (AID 1224881); also: nearly all actives have a fitted effect of over 40% in size
Outline: (§1)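 Cells (HEK293, 600/well) and dye reagent are dispensed together. After 5 h at 37 C, 23 nL compound is pinned in. Plates stay at 37 C for 40 h with fluorescence read at 0h, 8h, 16h, 24h, 32h and 40h.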

[2] = A CellTox Green Cytotoxicity Assay to monitor cytotoxicity in HepG2 cells - 0 hour (AID 1224882); also: nearly all actives have a fitted effect of over 35% in size
Outline: (§2)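 Cells and non-lytic dye reagent are dispensed together (600 HepG2 cells/well) and incubated 5 h before DMSO compound transfer. Kinetic fluorescence is then recorded in the same wells during 40 h at 37 C.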

[3] = A CellTox Green Cytotoxicity Assay to monitor cytotoxicity in HepG2 cells - 32 hour (AID 1224883); also: nearly all actives have a fitted effect of over 50% in size
Outline: as §2

[4] = qHTS RealTime-Glo MT Cell Viability Assay in HEK293 cells - 24 hour (AID 1224886); also: nearly all actives have a fitted effect of over 50% in size
Outline: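 HEK293 cells were seeded at 600 cells/well together with NanoLuc luciferase and cell-permeant prosubstrate, preincubated 5 h at 37 C/5% CO2, then given compound in DMSO by pintool. Luminescence from viable-cell prosubstrate reduction was read repeatedly over 40 h.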

[5] = qHTS RealTime-Glo MT Cell Viability Assay in HEK293 cells - 8 hour (AID 1224887); also: nearly all actives have a fitted effect of over 50% in size
Outline: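 Real-time viability in HEK293: signal arises when living cells convert a prosubstrate for NanoLuc in the medium, so luminescence tracks viable cell number. Compound (23 nL, DMSO) added 5 h post-seeding; kinetic reads at 0–40 h, 37 C.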

[6] = A CellTox Green Cytotoxicity Assay to monitor cytotoxicity in HEK293 cells - 16 hour (AID 1224888); also: nearly all actives have a fitted effect of over 35% in size
Outline: as §1

[7] = qHTS RealTime-Glo MT Cell Viability Assay in HepG2 cells - 0 hour (AID 1224889); also: nearly all actives have a fitted effect of over 50% in size
Outline: (§3)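 HepG2 cells were seeded at 600 cells/well together with NanoLuc luciferase and a cell-permeant prosubstrate, preincubated 5 h at 37 C/5% CO2, then pin-dosed with compounds in DMSO. Nonlytic luminescence from viable cells was read at each time point.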

[8] = A CellTox Green Cytotoxicity Assay to monitor cytotoxicity in HepG2 cells - 8 hour (AID 1224890); also: nearly all actives have a fitted effect of over 45% in size
Outline: as §2

[9] = A CellTox Green Cytotoxicity Assay to monitor cytotoxicity in HEK293 cells - 8 hour (AID 1224884); also: nearly all actives have a fitted effect of over 35% in size
Outline: as §1

[10] = qHTS RealTime-Glo MT Cell Viability Assay in HepG2 cells - 16 hour (AID 1224885); also: nearly all actives have a fitted effect of over 50% in size
Outline: as §3

Measured: Potency
Potency is read from the fitted curve at half-maximal effect.

O=C1c2ccccc2Cc2ccccc21
not listed: [9] | [10]
inactive: all other assays above

N=C1C=CC(=C(c2ccc(N)cc2)c2ccc(N)cc2)C=C1
active: [4] 3.47 µM
not listed: [5] | [10]
inactive: all other assays above

CCCC(c1cc(C(C)(C)C)c(O)cc1C)c1cc(C(C)(C)C)c(O)cc1C
active: [1] 49.6 µM | [3] 35.1 µM | [10] 44.2 µM | [4] 22.1 µM | [5] 44.2 µM
inactive: [2] | [7]

CCOC(=O)O[C@]1(C(=O)OCCl)CC[C@H]2[C@@H]3CCC4=CC(=O)C=C[C@]4(C)[C@H]3[C@@H](O)C[C@@]21C
active: [7] 3.38 µM
not listed: [4] | [10]
inactive: all other assays above

CC(C)(C)CC(C)(C)c1ccc(OCCOCC[N+](C)(C)Cc2ccccc2)cc1
active: [1] 38.9 µM and 21.3 µM | [3] 27.5 µM and 15.1 µM | [10] 54.9 µM and 21.3 µM | [4] 19.5 µM and 9.52 µM | [6] 48.9 µM and 26.8 µM | [8] 26.8 µM
inactive: [2] | [7]

O=c1cc(-c2ccc(O)cc2)oc2cc(O)cc(O)c12
inactive and 38.9 µM (active): [3] | [8]
not listed: [4] | [10]
inactive: all other assays above

CCCCCCCCCOC(=O)c1ccc(O)cc1
inactive: [2] | [7] | [8]
active: [1] 38.3 µM | [3] 48.3 µM | [4] 38.3 µM | [5] 38.3 µM | [6] 38.3 µM

CN(C)C(=O)C1(N2CCCCC2)CCN(CC[C@@]2(c3ccc(Cl)c(Cl)c3)CN(C(=O)c3ccccc3)CCO2)CC1
active: [1] 32.4 µM | [3] 18.2 µM | [10] 36.3 µM | [4] 11.5 µM | [5] 16.2 µM | [6] 45.8 µM | [8] 45.8 µM
inactive: [2] | [7]

C[C@@H](NCCCc1cccc(C(F)(F)F)c1)c1cccc2ccccc12
active: [1] 23.9 µM | [3] 15.1 µM | [10] 21.3 µM | [4] 23.9 µM | [5] 23.9 µM | [6] 23.9 µM | [8] 21.3 µM
inactive: [2]

CCCN(CCC)C(=O)C(CCC(=O)OCCCN1CCN(CCOC(=O)Cc2c(C)n(C(=O)c3ccc(Cl)cc3)c3ccc(OC)cc23)CC1)NC(=O)c1ccccc1 (configuration not stated)
inactive: [1] | [2] | [9] | [6] | [7]
active: [3] 23.9 µM | [5] 23.9 µM

NC(=O)CC[C@@H]1NC(=O)[C@H](Cc2ccccc2)NC(=O)[C@H](Cc2ccc(O)cc2)NC(=O)CCSSC[C@@H](C(=O)N2CCC[C@H]2C(=O)N[C@@H](CCCN=C(N)N)C(=O)NCC(N)=O)NC(=O)[C@H](CC(N)=O)NC1=O
not listed: [9]
inactive: all other assays above

CCCCC(CC)COC(=O)c1ccccc1C(=O)O (configuration not stated)
not listed: [4] | [7] | [9]
inactive: all other assays above

CCCCCCC[N+](CC)(CC)CCCCc1ccc(Cl)cc1
active: [1] 5.35 µM | [3] 23.9 µM
inactive: [2] | [9] | [6] | [7] | [8]

CCCCCCCCCCCCc1ccc(O)cc1
active: [1] 49 µM | [3] 15.5 µM | [4] 43.6 µM | [5] 43.6 µM | [6] 49 µM | [8] 17.4 µM
inactive: [2] | [7]

CCCC(=O)OC[C@@H](OC(=O)CCC)[C@@H](OC(=O)CCC)[C@H](Cn1c2nc(=O)[nH]c(=O)c-2nc2cc(C)c(C)cc21)OC(=O)CCC
active: [1] 21.3 µM | [2] 16.9 µM | [3] 19 µM | [9] 21.3 µM | [6] 21.3 µM | [8] 19 µM
inactive: [7]

CCCCCCCCCCCCCCCS(=O)(=O)Oc1ccccc1
not listed: [4] | [5] | [9]
inactive: all other assays above

O=c1[nH]sc2ccccc12
active: [1] 54.9 µM | [3] 34.7 µM | [10] 21.9 µM | [4] 38.9 µM | [5] 49 µM | [8] 49 µM
inactive: [2] | [7]

COc1ccc(C(=O)/C(Br)=C\C(=O)O)cc1
active: [1] 30.9 µM | [3] 13.8 µM | [4] 38.9 µM
not listed: [5] | [10]
inactive: all other assays above

N/C(=N\N=C\c1ccc(Cl)cc1)N/N=C/c1ccc(Cl)cc1
active: [1] 23.9 µM | [3] 23.9 µM | [9] 23.9 µM | [6] 23.9 µM | [8] 21.3 µM
inactive: [2]

Oc1ccc2cc(SSc3ccc4cc(O)ccc4c3)ccc2c1
active: [1] 43.7 µM and 19.5 µM | [4] 49 µM | [5] 39 µM
not listed: [6] | [9]
inactive: all other assays above

CC(C)CCCCCCCCCCCCCCC(=O)O
not listed: [4] | [10]
inactive: all other assays above
